Assay results from PubChem BioAssay (Tox21).
Records with an inconclusive call do not appear. The source made the active and inactive calls. Calls follow the shape of the dose curve; as a rule, active = well fitted cell-killing curve with a large enough effect in the repeat runs; inconclusive = weak or mixed curves, or effect the other way; inactive = flat fitted curve, though single readings scatter.

assay: cAMP Responsive Elements (CRE) small molecule antagonists, cell-based qHTS assay: qHTS cell viability counter screen (AID 2060913); conditions: CRE-bla HEK293T viability, CellTiter-Glo luminescence, 5 h; series mostly up to 92.4 µM; viability change, negative = cytotoxic: at the top concentration; also: nearly all actives have a fitted effect of over 40% in size
Method in brief: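 Cytotoxicity read in the same wells as the CRE-bla HEK293T antagonist assay: after 3 h compound with 0.25 uM NKH477 final and 2 h beta-lactamase substrate, CellTiter-Glo luminescence measured.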
% is scaled to controls: 0 for no effect and ±100 for the full control effect.

SMILES	Potency	viability change, negative = cytotoxic
C=C[C@H]1CN2CC[C@H]1C[C@H]2[C@H](O)c1ccnc2ccc(OC)cc12	inactive	
N#C[C@@H]1CC(F)(F)CN1C(=O)CNC1CC2CCC(C1)N2c1ncccn1 (some centres not stated)		2.69% (inactive)
Nc1ccc(C(=O)OCC(O)CO)cc1 (configuration not stated)		0.231% [at 42.5 µM] (inactive)
C=C(C)C(=O)OC		0.0872% (inactive)
CCCN(CCc1cccs1)[C@H]1CCc2c(O)cccc2C1		-4.7% [at 42.5 µM] (inactive)
CC[N+](C)(CC)CC		9.58% (inactive)
S=c1[nH][nH]c(=S)s1		0.22% (inactive)
Oc1cccc2c(O)cccc12		10.6% (inactive)
CCCC(O)C(CC)CO (configuration not stated)	inactive	
CC(C)=CCCC(C)CCOC=O (configuration not stated)		7% (inactive)
C[Si]1(C)N[Si](C)(C)N[Si](C)(C)N1		-0.142% (inactive)
CN(C)CCOC(c1ccccc1)c1ccccc1 (tested in a mixture with another compound)		-0.865% (inactive)
C[N+](C)(C)CCCCCC[N+](C)(C)C	inactive	
C=C(C)C(=O)OCCOCCOCCOCCOC(=O)C(=C)C		-6.52% (inactive)
Cc1cc(=O)c2c(O)c3c(O)cc(=O)c4c3c3c(cc(O)c1c23)C(C)(C)C=4O		-18.2% [at 18.9 µM] (inactive)
NC(=O)N/N=C/c1ccc([N+](=O)[O-])o1	inactive	
COc1cc(S(=O)(=O)O)c(C)cc1N=Nc1c(O)ccc2cc(S(=O)(=O)O)ccc12		-1.36% (inactive)
Nc1nccs1		1.67% (inactive)
FC(F)(F)C(F)(F)C(F)(F)C(F)(F)C(F)(F)C(F)(F)CCI		4.81% [at 42.5 µM] (inactive)
CCc1cccc(CC)c1NC(=O)CN(CC(=O)O)CC(=O)O		0.58% [at 42.5 µM] (inactive)
O=C(O)c1ccc2cc(O)ccc2c1		0.0439% (inactive)
CC(C)C[C@H](NC(=O)[C@H](CCc1ccccc1)NC(=O)CN1CCOCC1)C(=O)N[C@@H](Cc1ccccc1)C(=O)N[C@@H](CC(C)C)C(=O)[C@@]1(C)CO1		-0.0993% [at 42.5 µM] (inactive)
